Unmarked numbers belong to inactive results. Results filed as inconclusive are left out. Active and inactive are the calls of the source. The call rests on the fitted dose curve; in most records, active means well fitted curve in the direction sought with a large enough effect; inconclusive means small, poorly fitted or top-dose-only effect, or another doubt; inactive means no such curve, though single readings can be large; an effect the other way counts as inactive or inconclusive.
Tests used:
[1] = target: Cytochrome P450 3A4 (Homo sapiens) (UniProt P08684); experiment: qHTS Assay for Activators of Cytochrome P450 3A4 (AID 885); further: nearly all actives have a fitted effect of over 65% in size
Chain of Cytochrome P450 3A4 (Homo sapiens) (P08684 whole entry, looked up): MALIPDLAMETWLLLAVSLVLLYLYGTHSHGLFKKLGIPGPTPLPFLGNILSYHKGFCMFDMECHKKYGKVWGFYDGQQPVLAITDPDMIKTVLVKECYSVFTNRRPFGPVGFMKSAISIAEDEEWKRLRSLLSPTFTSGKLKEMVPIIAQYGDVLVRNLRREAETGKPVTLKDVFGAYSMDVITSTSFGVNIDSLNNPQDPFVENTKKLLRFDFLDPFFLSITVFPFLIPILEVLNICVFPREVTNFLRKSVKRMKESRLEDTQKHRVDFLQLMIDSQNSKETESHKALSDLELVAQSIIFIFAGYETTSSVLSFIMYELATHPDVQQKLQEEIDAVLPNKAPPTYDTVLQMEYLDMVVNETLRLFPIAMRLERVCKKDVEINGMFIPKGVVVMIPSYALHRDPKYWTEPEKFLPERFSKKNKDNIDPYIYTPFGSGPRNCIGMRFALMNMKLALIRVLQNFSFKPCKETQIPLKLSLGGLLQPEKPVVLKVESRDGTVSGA
Outline: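 20nM CYP3A4 + 25uM Luciferin-PPXE (=KM), 200mM KPO4; cpd 10 min RT; NADPH regen, 60 min RT; stop w/ detection buffer, 20 min; luminescence. Normalized to 57 uM ketoconazole.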

[2] = target: Cytochrome P450 2D6 (Homo sapiens) (UniProt P10635); experiment: qHTS Assay for Inhibitors and Substrates of Cytochrome P450 2D6 (AID 891); further: nearly all actives have a fitted effect of over 60% in size; further: potency means the concentration at half of the fitted maximal effect
Chain of Cytochrome P450 2D6 (Homo sapiens) (P10635 whole entry, looked up): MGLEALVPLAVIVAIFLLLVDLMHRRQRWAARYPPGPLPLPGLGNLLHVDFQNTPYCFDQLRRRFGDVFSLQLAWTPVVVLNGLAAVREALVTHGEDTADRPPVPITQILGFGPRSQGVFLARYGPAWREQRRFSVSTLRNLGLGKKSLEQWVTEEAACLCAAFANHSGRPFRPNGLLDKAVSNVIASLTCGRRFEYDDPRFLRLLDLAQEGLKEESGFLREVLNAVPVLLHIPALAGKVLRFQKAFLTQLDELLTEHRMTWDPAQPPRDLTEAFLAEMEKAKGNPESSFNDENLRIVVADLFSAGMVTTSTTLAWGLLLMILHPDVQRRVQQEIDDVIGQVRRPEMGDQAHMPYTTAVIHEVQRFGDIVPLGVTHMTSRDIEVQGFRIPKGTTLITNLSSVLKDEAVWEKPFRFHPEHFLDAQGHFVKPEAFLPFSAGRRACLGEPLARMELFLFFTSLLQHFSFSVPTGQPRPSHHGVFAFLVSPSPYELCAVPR
Outline: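 Human CYP2D6 (5 nM) with 30 uM Luciferin-ME EGE (at Km) in 100 mM KPO4, compound preincubated 10 min, then NADPH regeneration system for 60 min at room temperature. Luciferin read by luminescence; normalized to 1.43 uM quinidine.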

[3] = target: Cytochrome P450 2C19 (Homo sapiens) (UniProt P33261); experiment: qHTS Assay for Inhibitors and Substrates of Cytochrome P450 2C19 (AID 899); further: nearly all actives have a fitted effect of over 60% in size; further: potency means the concentration at half of the fitted maximal effect
Chain of Cytochrome P450 2C19 (Homo sapiens) (P33261 whole entry, looked up): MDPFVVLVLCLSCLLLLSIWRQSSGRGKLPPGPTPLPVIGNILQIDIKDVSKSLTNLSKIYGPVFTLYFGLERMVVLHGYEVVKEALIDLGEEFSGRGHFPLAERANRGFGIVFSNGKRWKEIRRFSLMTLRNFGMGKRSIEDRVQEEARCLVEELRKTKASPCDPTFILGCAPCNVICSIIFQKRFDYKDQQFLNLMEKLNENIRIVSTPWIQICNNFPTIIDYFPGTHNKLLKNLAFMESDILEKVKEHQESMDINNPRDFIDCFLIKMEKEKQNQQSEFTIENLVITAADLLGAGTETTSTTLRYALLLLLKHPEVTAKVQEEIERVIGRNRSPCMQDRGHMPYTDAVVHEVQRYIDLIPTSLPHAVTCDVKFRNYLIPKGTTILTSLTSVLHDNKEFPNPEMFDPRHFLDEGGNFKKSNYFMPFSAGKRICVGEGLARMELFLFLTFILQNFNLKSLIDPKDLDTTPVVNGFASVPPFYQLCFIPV
Outline: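 Reactions contain 5nM enzyme, 10uM Luciferin-H EGE (KM) and 50mM KPO4; compound preincubates 10 min at 37C, NADPH regeneration starts turnover for 60 min. Luminescence after detection reagent gives activity.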

[4] = Confirmation and Secondary Assay for Modulators of Hemoglobin Beta Chain Splicing at IVS2 654 locus (AID 910);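 further: HeLa cells stably carrying EGFP split by mutant beta-globin IVS2-654 intron; per-well total GFP intensity by laser scanning cytometry after 2-day treatment; % of control where 0% means no effect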
Outline: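 Readout: per-well total peak green fluorescence (488 nm ex, 500–520 nm em) from objects 5–250 µm, reflecting correct splicing of an EGFP-654 reporter. Compounds were applied for 2 days at 37 °C to overnight-plated HeLa EGFP-654 cells; controls were DMSO and 500 nM IVS2-654 PNA.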

[5] = Confirmation and Secondary Assay for Modulators of Hemoglobin Beta Chain Splicing at IVS2 705 locus (AID 930);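 further: HeLa cells stably expressing the EGFP-705 splicing reporter; series mostly up to about 46 µM; % of control where 0% means no effect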
Outline: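 HeLa cells stably carrying EGFP interrupted by mutant beta-globin IVS2-705 intron (CMV-driven) were seeded at 500 cells/well, treated next day with compound for 2 days at 37C; corrected splicing restores EGFP, read as total peak GFP intensity per well.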

CC(C)=NO[C@@H](C)CN1CCCCc2nc(C)c(C)cc21
activity change, positive = activation [1]: -46.4% [at 11.4 µM] | Potency [2]: 2.51 µM (active)

CC(=O)OC[C@@H]1O[C@H](C/C=N\O[C@@H](C)CN2CCCCc3nc(C)c(C)cc32)C=C[C@@H]1OC(C)=O
activity change, positive = activation [1]: -57.2% [at 11.4 µM] | Potency [2]: 3.16 µM (active)

CC(=O)[C@@H]1[C@H]2[C@H](C(=O)[C@H]3OC[C@@H]2O3)[C@H]2C=Cc3ccccc3N21
Potency [1]: inactive

C[C@@H](c1ccccc1)N1C(=O)[C@H]2[C@H]3[C@H](O)[C@H](O)C/C(=N/OCc4ccccc4)[C@H]3CC[C@@H]2C1=O
activity change, positive = activation [1]: -40.9% [at 11.4 µM]

C/C=C/OC(=O)NC(c1ccccc1)[C@]1(C(C)=O)CCCC1=O (stereo not given in full)
activity change, positive = activation [1]: -53.9% [at 11.4 µM] | Potency [2]: inactive | Potency [3]: 0.199 µM (active)

CCCCCCC#CC1C=CC(OC(C)=O)C(COC(C)=O)O1 (stereo not given)
activity change, positive = activation [1]: -57.5% [at 11.4 µM]

CC(=O)OC[C@H]1O[C@@H](O/N=C(\C)CCN2CCc3nc(-c4ccccc4)c(-c4ccccc4)cc3C2)[C@H](OC(C)=O)[C@@H](OC(C)=O)[C@H]1OC(C)=O
activity change, positive = activation [1]: -41.6% [at 11.4 µM] | Potency [2]: 3.16 µM (active)

CO[C@@H]1/C=C\CC(=O)N[C@@H](C)C(=O)OC[C@H](NS(=O)(=O)c2ccc(C)cc2)[C@H](C)/C=C\CC(=O)OC[C@H]1C
activity change, positive = activation [1]: -37.9% [at 11.4 µM]

CN1C[C@@H]2C(c3ccc(Cl)nc3)C3(c4ccc(C#N)cc4)CC2(C3)[C@H]1c1ccccc1 (stereo not given in full)
Potency [1]: inactive

CCN1C(=O)[C@H]2[C@H]3[C@H](O)[C@H](O)C/C(=N/OC[C@@H](C)[C@H](OCc4ccccc4)C(C)C)[C@@H]3CC[C@@H]2C1=O
activity change, positive = activation [1]: -44.7% [at 11.4 µM] | Potency [2]: inactive

COC(c1ccccc1Br)C(C)/C=C/CCO (stereo not given)
activity change, positive = activation [1]: -47.9% [at 11.4 µM] | Potency [2]: inactive | Potency [3]: 1.58 µM (active)

C[C@@H]1/C=C\CC(=O)OC[C@H]2O[C@@H](C=C[C@@H]2O)[C@H](C)/C=C\CC(=O)OC1
activity change, positive = activation [1]: -35.6% [at 11.4 µM] | Potency [2]: inactive

COC(=O)C/C=C\[C@@H](C)[C@@H](/C=N\OC[C@@H](O)[C@H]1O[C@H]2OC(C)(C)O[C@H]2[C@@H]1O)OC
activity change, positive = activation [1]: -43.3% [at 11.4 µM] | Potency [2]: inactive

CO[C@@H]1COC(=O)[C@@H](C)NC(=O)C/C=C\[C@@H](C)[C@H](NS(=O)(=O)c2ccc(C)cc2)COC(=O)[C@H](C)NC(=O)C/C=C\[C@H]1C
activity change, positive = activation [1]: -53.2% [at 11.4 µM] | Potency [2]: inactive

CO/N=C(\C)CCN1CCCCc2nc(C)c(C)cc21
activity change, positive = activation [1]: -38.2% [at 11.4 µM] | Potency [2]: 3.98 µM (active)

O=C1[C@@H]2[C@H]3[C@H](O)[C@H](O)C/C(=N/OCc4ccccc4)[C@H]3CC[C@H]2C(=O)N1c1ccc(F)cc1F
activity change, positive = activation [1]: -34.3% [at 11.4 µM]

O=C(NCCC[N+]1=CC=N[C@H]1c1ccccc1)N1CCCc2nc(-c3ccc(Br)cc3)ccc21
activity change, positive = activation [1]: -35.8% [at 11.4 µM] | Potency [2]: 0.0794 µM (active)

CC(=O)OC[C@H]1O[C@@H](O/N=C(\C)CCN2CCCCc3nc(C)c(C)cc32)[C@H](OC(C)=O)[C@@H](OC(C)=O)[C@H]1OC(C)=O
activity change, positive = activation [1]: -53.9% [at 11.4 µM] | Potency [2]: 3.98 µM (active)

Clc1ccc(C2[C@H]3CN(Cc4ccc(-c5ccccc5)cc4)[C@H](c4ccccc4)C34CC2(c2ccccc2)C4)cn1 (stereo not given in full)
Potency [1]: inactive

CCOC(=O)CCN1C(=O)[C@H]2[C@@H]3[C@H](O)[C@H](O)CC(=O)[C@H]3CC[C@H]2C1=O
Potency [3]: inactive

C=CC1=C[C@@H](O)C2OC2C12OCCCO2 (stereo not given in full)
Potency [3]: inactive

O=C1C[C@H](c2ccccc2)[C@@H](c2ccc(Br)cc2)O1
Potency [3]: 0.398 µM (active)

CC(=O)OC1CCC2(C)C3=C(CCC2C1(C)C)[C@@]1(C)CCC(C(C)CCC=C(C)C)[C@@]1(C)CC3 (stereo not given in full)
outcome [4]: inactive | outcome [5]: inactive

Nc1ncn(C2OC(CO)C(O)C2O)c(=O)n1 (stereo not given)
outcome [4]: inactive | outcome [5]: inactive

COC(=O)C/C=C\[C@@H](C)[C@@H](/C=N\O[C@@H](C)c1cn([C@H]2COC[C@H]2O)nn1)OC
Potency [3]: inactive

CC(C)=NO[C@@H](C)c1cn([C@@H]2COC[C@@H]2O)nn1
Potency [3]: inactive

CC(=O)OC[C@@H]1O[C@@H](O/N=C2/C[C@@H](O)[C@@H](O)[C@@H]3[C@@H]4C(=O)N(C(C)(C)C)C(=O)[C@H]4CC[C@H]23)[C@H](OC(C)=O)[C@H](OC(C)=O)[C@@H]1OC(C)=O
Potency [3]: inactive

COc1ccc(O[C@H]2C=C[C@@H](c3ccccc3)O[C@@H]2CO/N=C(\C)CCN2CCc3nc(-c4ccccc4)c(-c4ccccc4)cc3C2)cc1
Potency [3]: 0.251 µM (active)

CC(=O)OCC1OC(C#Cc2ccc(Br)cc2)C=CC1OC(C)=O (stereo not given)
Potency [3]: inactive
